In PubChem BioAssay (NCATS) one finds Potency and outcome data, which are given here for 27 molecules.

Results filed as inconclusive are left out. Entries that show only a call come without a potency. Active and inactive are the calls of the source. Calls come from the whole dose curve; as a rule, active = well fitted curve in the direction sought with a large enough effect; inconclusive = small, poorly fitted or top-dose-only effect, or another doubt; inactive = no such curve, though single readings can be large; an effect the other way counts as inactive or inconclusive.

Chain of Lysine-specific demethylase 5B (Homo sapiens) (Q9UGL1 whole entry, looked up): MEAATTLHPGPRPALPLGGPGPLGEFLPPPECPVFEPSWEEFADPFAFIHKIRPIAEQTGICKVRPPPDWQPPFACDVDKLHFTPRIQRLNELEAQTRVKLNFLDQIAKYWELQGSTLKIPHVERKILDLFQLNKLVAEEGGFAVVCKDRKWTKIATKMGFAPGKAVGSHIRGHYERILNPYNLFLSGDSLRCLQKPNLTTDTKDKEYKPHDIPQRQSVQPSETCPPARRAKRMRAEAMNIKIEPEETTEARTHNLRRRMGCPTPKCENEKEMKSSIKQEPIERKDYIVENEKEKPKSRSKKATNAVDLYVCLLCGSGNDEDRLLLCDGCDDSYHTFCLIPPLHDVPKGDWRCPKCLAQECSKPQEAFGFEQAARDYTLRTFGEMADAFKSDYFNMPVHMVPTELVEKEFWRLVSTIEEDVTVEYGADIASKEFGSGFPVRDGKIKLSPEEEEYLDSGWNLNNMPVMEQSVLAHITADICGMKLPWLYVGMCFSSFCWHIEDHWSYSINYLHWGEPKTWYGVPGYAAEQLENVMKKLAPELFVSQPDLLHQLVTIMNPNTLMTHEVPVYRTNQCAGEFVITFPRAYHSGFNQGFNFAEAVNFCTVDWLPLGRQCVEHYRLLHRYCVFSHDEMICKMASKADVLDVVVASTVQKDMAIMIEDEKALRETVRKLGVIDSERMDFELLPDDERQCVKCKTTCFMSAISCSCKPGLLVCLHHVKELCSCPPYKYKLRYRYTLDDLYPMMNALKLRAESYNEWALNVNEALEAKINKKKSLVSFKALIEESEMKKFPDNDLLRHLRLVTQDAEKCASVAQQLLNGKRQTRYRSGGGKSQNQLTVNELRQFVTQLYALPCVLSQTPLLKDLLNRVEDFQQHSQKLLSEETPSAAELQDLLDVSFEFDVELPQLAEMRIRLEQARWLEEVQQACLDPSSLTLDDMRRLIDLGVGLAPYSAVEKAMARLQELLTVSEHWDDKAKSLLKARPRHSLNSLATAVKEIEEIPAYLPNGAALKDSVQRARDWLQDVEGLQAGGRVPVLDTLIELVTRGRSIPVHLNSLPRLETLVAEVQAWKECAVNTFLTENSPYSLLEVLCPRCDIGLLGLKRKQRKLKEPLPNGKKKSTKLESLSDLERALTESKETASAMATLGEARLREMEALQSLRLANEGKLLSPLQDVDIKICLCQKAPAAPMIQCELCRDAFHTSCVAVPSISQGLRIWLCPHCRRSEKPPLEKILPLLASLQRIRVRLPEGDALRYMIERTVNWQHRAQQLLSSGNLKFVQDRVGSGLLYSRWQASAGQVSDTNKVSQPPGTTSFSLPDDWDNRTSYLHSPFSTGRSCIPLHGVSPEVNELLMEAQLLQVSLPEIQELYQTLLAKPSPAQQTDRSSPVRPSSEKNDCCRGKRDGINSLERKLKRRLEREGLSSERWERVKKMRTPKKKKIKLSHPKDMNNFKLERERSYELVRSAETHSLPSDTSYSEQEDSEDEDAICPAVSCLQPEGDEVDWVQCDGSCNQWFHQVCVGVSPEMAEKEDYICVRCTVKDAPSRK

The first assay concerns Zika virus NS2B-NS3 protease (linked construct). Description: 384 well plate NINDS Rhodamine confirmatory qHTS for Zika virus inhibitors (AID 1347164). Note: nearly all actives have a fitted effect of over 65% in size. Note: potency is the fitted concentration of half-maximal effect. Conditions: rhodamine-110 peptide substrate fluorescence; series mostly up to 1 mM. Summed up: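 Linked NS2B-NS3 protease (final 5, 30 or 60 nM) preincubated ~15 minutes with compounds, then 10 microM Ac-LKRR-Rhodamine 110 added. Fluorescence (485/538 nm) read after 25 minutes at room temperature, normalized to no-enzyme and no-inhibitor controls.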
On to `O=C(Nc1ccc([N+](=O)[O-])cc1Cl)c1cc(Cl)ccc1O`, for which the Potency is 7940 nM (active). As for `Cc1ccc(C(=O)Nc2ccc(S(=O)(=O)O)c3cc(S(=O)(=O)O)cc(S(=O)(=O)O)c23)cc1NC(=O)c1cccc(NC(=O)Nc2cccc(C(=O)Nc3cc(C(=O)Nc4ccc(S(=O)(=O)O)c5cc(S(=O)(=O)O)cc(S(=O)(=O)O)c45)ccc3C)c2)c1`, the Potency entry is “inactive”. Still for that read-out and setting: under `O=C1Cc2cc(CCN3CCN(c4nsc5ccccc45)CC3)c(Cl)cc2N1` stands 2820 nM (active).

A further assay addresses Lysine-specific demethylase 5B (Homo sapiens) (UniProt Q9UGL1). Description: Optimization screen for KDM5B Histone Demethylases FDH coupled qHTS against the LOPAC library (AID 1347166). Conditions: KDM5B demethylation, FDH-coupled NADH fluorescence (FDH is formaldehyde dehydrogenase); series mostly up to 57.5 µM. In a few lines: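 KDM5BDeltaAP (200nM final) preincubated 10 min with compound, then 12.5uM H3K4Me3, 25uM a-ketoglutarate, ascorbate, Fe(II), NAD+ and FDH added; 50mM HEPES pH 7.5, 0.01% Tween-20. NADH fluorescence (340/450 nm) change over 30 min, room temperature.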
In general terms: Quantitative high-throughput screening tests each substance at several concentrations.
Consider `Fc1ccc([C@@H]2CCNC[C@H]2COc2ccc3c(c2)OCO3)cc1`, for which the result was inactive. On the same count and under the same terms, to `Nc1ccn([C@H]2CC[C@@H](CO)O2)c(=O)n1` belongs “inactive”; to `CC[N+](CC)(CC)CCOc1cccc(OCC[N+](CC)(CC)CC)c1OCC[N+](CC)(CC)CC`, “inactive”.

As for `CN1CCC(=C2c3ccccc3CC(=O)c3sccc32)CC1`, the call was inactive. For the molecule `Cc1cn([C@H]2C[C@H](N=[N+]=[N-])[C@@H](CO)O2)c(=O)[nH]c1=O`, the result was inactive. With `CC(C)(Oc1ccc(C2CC2(Cl)Cl)cc1)C(=O)O` (stereo unspecified), the call was inactive.

As to `CCC1(C)CC(=O)NC1=O` (stereo unspecified), the molecule was called inactive. For the molecule `CCOC(=O)C(C)(C)Oc1ccc(Cl)cc1`, the molecule was called inactive. Still for that read-out and setting: to `NS(=O)(=O)c1cc2c(cc1Cl)NCNS2(=O)=O` belongs “inactive”; to `OCCN1CCN(CCCN2c3ccccc3Sc3ccc(C(F)(F)F)cc32)CC1`, “inactive”; to `COC(=O)Nc1nc2ccc(C(=O)c3cccs3)cc2[nH]1`, “inactive”. On to `CN1C2CCC1CC(OC(=O)C(CO)c1ccccc1)C2` (stereo unspecified), for which the outcome was inactive.

Consider `COc1ccccc1OCC(O)CN1CCN(CC(=O)Nc2c(C)cccc2C)CC1` (stereo unspecified), for which the call was inactive. With `CCCCc1oc2ccccc2c1C(=O)c1cc(I)c(OCCN(CC)CC)c(I)c1`, the result was inactive. As to `CC(COc1ccccc1)N(CCCl)Cc1ccccc1` (stereo unspecified), the molecule was classed as inactive.

As for `CN1C(C(=O)Nc2ccccn2)=C(O)c2ccccc2S1(=O)=O`, the result was inactive. Same read-out and setting: under `CN1CCN(CCCN2c3ccccc3Sc3ccc(Cl)cc32)CC1` stands “inactive”; under `CC#C[C@]1(O)CC[C@H]2[C@@H]3CCC4=CC(=O)CCC4=C3[C@@H](c3ccc(N(C)C)cc3)C[C@@]21C`, “inactive”; under `COc1ccccc1OCCNCC(O)COc1cccc2[nH]c3ccccc3c12` (stereo unspecified), “inactive”. As to `O=C(Nc1ccc([N+](=O)[O-])cc1Cl)c1cc(Cl)ccc1O`, the result was inactive. On the same count and under the same terms, under `Cc1cc(C(C)(C)C)cc(C)c1CC1=NCCN1` stands “inactive”. Regarding `COc1ccccc1N1CCN(CC(O)COc2cccc3ccccc23)CC1` (stereo unspecified), the result was inactive.

In the case of `O=C1c2c(O)ccc(O)c2C(=O)c2c(NCCNCCO)ccc(NCCNCCO)c21`, the molecule was classed as inactive. Same read-out and setting: under `Cn1cnc2c1c(=O)[nH]c(=O)n2C` stands “inactive”; under `O=C1N(c2ccccc2)c2ccccc2C1(Cc1ccncc1)Cc1ccncc1`, “inactive”.

Test system in the next assay: not listed separately
The assay is described as follows: Tertiary RLuc qRT-PCR qHTS assay for Zika virus inhibitors (AID 1347169). Note: nearly all actives have a fitted effect of over 55% in size. Note: potency is the fitted concentration of half-maximal effect. Conditions: infected Vero cells, reporter luminescence, 48-72 h; series mostly up to 45.9 µM. In a few lines:
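Vero cells (1,000/well) infected with recombinant ZIKV-RLuc (Cambodian) at MOI 1-2 after compound addition, 48-72 hrs at 37 degrees C. Live-cell Renilla luciferase substrate added; luminescence read after 1-1.5 hrs.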
In general terms: Quantitative PCR measures a nucleic acid by following its amplification.
As for `O=C(Nc1ccc([N+](=O)[O-])cc1Cl)c1cc(Cl)ccc1O`, the Potency is 294 nM (active). Same read-out and setting: under `Cc1ccc(C(=O)Nc2ccc(S(=O)(=O)O)c3cc(S(=O)(=O)O)cc(S(=O)(=O)O)c23)cc1NC(=O)c1cccc(NC(=O)Nc2cccc(C(=O)Nc3cc(C(=O)Nc4ccc(S(=O)(=O)O)c5cc(S(=O)(=O)O)cc(S(=O)(=O)O)c45)ccc3C)c2)c1` stands “inactive”; under `O=C1Cc2cc(CCN3CCN(c4nsc5ccccc45)CC3)c(Cl)cc2N1`, “inactive”.
